GAA850 FXN act: increases GAA850 frataxin promoter reporter activity | HEK293 lucGAA850 FXN promoter luciferase reporter, 24 h; percent of 10 µM SAHA response | activation, % at 6 µM | 360,000 tested, 0.56% active | AID 540364;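 active = activation above the average of all compounds screened plus 3 SD, cutoff fixed separately per campaign, cut at about 7.5% in these data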
HSF1 activator: increases HSF-1 driven luciferase reporter signal. NIH3T3-HGL HSF-1 luciferase reporter, MG132, 8 h; 100% = twice DMSO control signal. activation, % at 9 µM. 300,000 tested, 1.7% active;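 active = mean replicate activation of at least 50% with a set share of replicates each reaching 50%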
AHR activator: activates the human aryl hydrocarbon receptor. AHR-responsive luciferase reporter cells, luminescence. activation, % at 5 µM. AID 2796. 320,000 tested, 2.5% active. P35869; in the data active = activation above about 47%
HSF1 inhib: HSF1 inhibition; AID 2098; 300,000 tested, 0.77% active; NIH3T3-HGL HSE-luciferase, MG132-induced, luminescence 8 h; active compounds read low; activity change, negative = inhibition, % at 7.5 µM (by protocol);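 active = more than half of replicate wells show activity change below -50%, luminescence cut by over half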;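 also: luciferase reports HSF-1 transcriptional activity via heat shock element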
AHR act cf: human AHR activation, confirmation | shares compounds with AHR activator | human cells, AHR-responsive luciferase reporter, luminescence | activation, % at 9 µM | 2,300 tested, 87% active | AID 2845; in the data active = activation above about 49%;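 also: HepG2 hepatoma cells carrying a DRE-driven firefly luciferase reporter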
PXR counter: counter-screen for AHR activators: human PXR activators; shares compounds with AHR activator; cell-based PXR reporter, luciferase luminescence; activation, % at 11.6 µM; 2,300 tested, 88% active; in the data active = activation above about 11%;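 also: human hepatoma DPX-2 cells expressing full-length human PXR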
Target sequence (O75469 whole entry, looked up): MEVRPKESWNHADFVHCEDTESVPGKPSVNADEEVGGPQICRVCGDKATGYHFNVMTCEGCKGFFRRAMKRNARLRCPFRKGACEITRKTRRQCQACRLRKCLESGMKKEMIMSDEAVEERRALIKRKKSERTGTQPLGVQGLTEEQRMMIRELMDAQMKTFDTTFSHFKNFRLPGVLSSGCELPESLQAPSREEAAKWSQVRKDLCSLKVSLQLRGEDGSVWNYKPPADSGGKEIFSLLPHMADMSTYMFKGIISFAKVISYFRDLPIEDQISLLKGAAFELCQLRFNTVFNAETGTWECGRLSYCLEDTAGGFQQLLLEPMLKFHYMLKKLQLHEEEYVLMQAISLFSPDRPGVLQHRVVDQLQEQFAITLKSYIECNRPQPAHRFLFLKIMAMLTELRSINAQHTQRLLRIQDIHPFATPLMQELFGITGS
Of the large screens only hits and unclear results are named; the others gave an inactive call (follow-up assays come after a bar, where shown). A selection: hits, their analogues and other compounds. The true share with any hit is near 4.6%.

CN(Cc1nc2ccccc2c(=O)[nH]1)C(=O)c1cccc(S(=O)(=O)N2CCCCCC2)c1	none (no result: HSF1 activator, HSF1 inhib)
COc1ccc2nc(NNC(=O)C3COc4ccccc4O3)sc2c1 (stereo unspecified)	AHR activator 117.5 | AHR act cf 75.8 | PXR counter 29.6
CC(=O)c1c(C)[nH]c(C(=O)Nc2ccc(F)cc2F)c1C	AHR activator 97.8 | AHR act cf 131.0 | PXR counter 37.7
CC(=O)OC(COc1ccccc1)Cn1cnc2ccccc21 (stereo unspecified)	none
C=CCOC(=O)c1c(C)nc2cc3c(cc2c1C)OCO3	AHR activator 107.9 | AHR act cf 56.5 | PXR counter 53.2
O=S(=O)(Nn1c(O)c(C=C2N=c3ccccc3=N2)sc1=S)c1ccccc1	none
Fc1ccccc1CSc1nnc(-c2cccnc2)o1	none
Nc1c2c(nc3ccccc13)N(c1ccccc1)CC2	AHR activator 143, HSF1 inhib -53 | AHR act cf 105 | PXR counter 22
Cc1ccc(-c2cc(-c3ccc(F)cc3)c(C#N)c(N)n2)o1	none
COc1ccccc1CNC(=O)C(NS(=O)(=O)c1ccc2c(c1)OCCO2)C(C)C (stereo unspecified)	none
O=C(c1ccc2ccccc2c1)c1c[nH]cc1-c1ccccc1	none
O=C(CN1CCCCC1)Nc1c2c(nc3ccccc13)N(c1ccccc1)CC2	AHR activator 132 | AHR act cf 107 | PXR counter 38
Cc1cccc(OC(C)C(=O)N2CCCN(C)CC2)c1C (stereo unspecified)	none
CC(=O)c1c(C)nc(-c2ccc(Cl)cc2)nc1N	AHR activator 91.7 | AHR act cf 129.6 | PXR counter 33.2
Nc1[nH]ncc1C(=O)Nc1cccc(C(F)(F)F)c1	AHR activator 91 | AHR act cf 50
Cc1ccc(/C=N/n2cc(-c3ccccc3)[nH]c2=S)s1	AHR activator 96 | AHR act cf 84
Cc1cccc(Nc2nc(-c3ccc(F)c(C)c3)cs2)n1	HSF1 activator 67.4, AHR activator 94.9 | AHR act cf 134.0 | PXR counter 33.7
CCN(CC)c1nc2c3c(nc4c(c3c1C#N)CC(=O)N4c1ccc(Cl)cc1)NC(C)=N2	none
CCc1nnc(NC(=O)CSc2nc(C)cc(C)c2C#N)s1	AHR activator 102 | AHR act cf 62 | PXR counter 45
CCN(CCn1cccn1)C(=O)CCc1nnc(CCCc2ccccc2)o1	none
ON=C1c2ccccc2-c2ccc(F)cc21	none (no result: HSF1 activator, AHR activator, HSF1 inhib)
CC(=O)Nc1ccc(NC(=O)CN2C(=O)NC3(CCCCCCC3)C2=O)cc1	none (no result: HSF1 activator, HSF1 inhib)
O=S(=O)(NCC(c1ccccc1)N1CCC(O)CC1)c1ccc(Cl)cc1 (stereo unspecified)	none
Cc1c(C(=O)O)cccc1-c1ccc(/C=N/n2cnnc2)o1	none
CC1(NC(=O)N2CCCCC2)CCS(=O)(=O)C1 (stereo unspecified)	none
COc1c(O)cc2c(c1O)C(=O)CC(c1ccccc1)O2 (stereo unspecified)	none (no result: GAA850 FXN act, AHR activator)
CN(C)S(=O)(=O)Oc1ccccc1C(=O)Nc1ccc(F)cc1F	AHR activator 124 | AHR act cf 93 | PXR counter 154
O=C1Nc2ccccc2/C1=C/c1ccccc1F	AHR activator 94 | AHR act cf 93 | PXR counter 17
CCOc1cccc(/C(O)=C2/C(=O)C(=O)N(Cc3ccco3)C2c2ccncc2)c1 (stereo unspecified)	none
O=C1c2cccc3c([N+](=O)[O-])ccc(c23)C(=O)N1c1ccc(Cl)cn1	none
CCCn1c(/C=C/c2ccccc2)nc2ccccc21	AHR activator 88.0 (no result: HSF1 activator, HSF1 inhib) | AHR act cf 118.0 | PXR counter 45.1
S=C(NCCC(c1ccccc1)c1ccccc1)Nc1ccccc1Cl	none
CN1/C(=C\C(=O)CSc2nncn2C)C(C)(C)c2ccccc21	none
O=C1N=C(N2CCCCC2)S/C1=C\c1ccc(Cl)cc1	none
O=C(Nc1ccccc1Oc1ccccc1)c1ccccc1F	AHR activator 119 | AHR act cf 131 | PXR counter 20
O=C(CSc1nnc(NC(=O)c2ccc3c(c2)OCO3)s1)NCc1ccco1	AHR activator 82 (no result: HSF1 activator, HSF1 inhib) | AHR act cf inactive | PXR counter 11
COc1ccc2c(c1)C(=O)C(=O)N2CC1COc2ccccc2O1 (stereo unspecified)	none
COc1ccccc1-n1nnnc1SCC(=O)Nc1oc(C)c2c(C)n[nH]c(=O)c12	none
O=C(O)c1cc(S(=O)(=O)Nc2ccc3c(c2)OCCO3)c(Cl)cc1Cl	AHR activator 83, HSF1 inhib -69 | AHR act cf inactive | PXR counter 14
C/C=C(\C)C(=O)Nc1cccc(C2=NOC3(C2)C[C@@H](C(N)=O)N(C(=O)/C(C)=C/C)C3)c1 (stereo partly specified)	none
O=C1Cc2ccccc2C(c2ccccc2)N1 (stereo unspecified)	none
N#Cc1c(SCC(=O)N2CCCCC2)nsc1SCC(=O)N1CCCCC1	none
O=C(CSc1nc2ccccc2s1)NCc1ccc2c(c1)OCO2	AHR activator 80 | AHR act cf 106 | PXR counter 42
CCC(=O)Nc1nc(N)n(-c2ccccc2)n1	none
c1cnc2c(OCc3nc4ccccc4[nH]3)cccc2c1	HSF1 activator 67.5, AHR activator 110.3 | AHR act cf 149.1 | PXR counter 110.5
CNC(=O)CN(c1cccc(Br)c1)S(C)(=O)=O	none
CC(=O)N1CCN(c2nnnn2-c2ccccc2)CC1	none
Cc1ccccc1-c1cc(-c2ccccc2O)n[nH]1	AHR activator 112 | AHR act cf 95 | PXR counter inactive
COCCCNC(=S)NNC(=O)c1cccnc1	AHR activator 108.2 | AHR act cf inactive | PXR counter inactive
CC(C)Oc1ccc(C(=O)Nc2cccc3cccnc23)cc1	none
O=C(Nc1ccc(Br)cc1)N1CCc2ccccc2C1	HSF1 activator inconclusive, AHR activator 98 | AHR act cf 156 | PXR counter 55
COc1ccc(CCNc2cc(C)nc3c(-c4ccccc4)c(C)nn23)cc1OC	none
CN(C)S(=O)(=O)Oc1ccccc1C(=O)Nc1cccc(C(F)(F)F)c1	AHR activator 82 | AHR act cf 100 | PXR counter 55
Cn1cc(/C=N\NC(=O)C2COc3ccccc3O2)c2ccccc21 (stereo unspecified)	AHR activator 97 (no result: GAA850 FXN act) | AHR act cf 71 | PXR counter 12
CC(=O)c1c(C)[nH]c(C(=O)Nc2cc(C)ccc2C)c1C	AHR activator 118.4 | AHR act cf 92.6 | PXR counter 37.9
O=[N+]([O-])c1ccc(NCCc2ccccc2)c(Br)c1	AHR activator 114 (no result: GAA850 FXN act) | AHR act cf 104 | PXR counter 12
CCOC(=O)c1c(C)nc2sc3c(c2c1-c1ccc(OC)cc1)NC(c1ccccc1)NC3=O (stereo unspecified)	none

Screens as filed in PubChem.
